Results as given in PubChem BioAssay.
“And” between values parts separate entries of the source, which are not always exact repeats. Identical values can stand only once. The source made the active and inactive calls.

Experiments:
Albumin (Bos taurus) = Albumin (Bos taurus) (UniProt P02769); assay: bovine serum albumin binders on microarray, profiling panel, artefact control for SMM control protein annotation, biochemical, small-molecule microarray, Alexa647 label, 635/667 nm fluorescence (AID 1118); conditions: BSA-A647 binding, fluorescence 635 nm, higher = more signal;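 note: score merges 667 nm emission intensity and signal-to-noise per printed compound spot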
[1] = small-molecule microarray binders of probe aXIP, primary screen, biochemical, NeuroSMM set, 635/667 nm fluorescence (AID 1119); conditions: higher = more signal, called active from +8 up or from −8 down;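 note: probe is the protein aXip251-270 applied at 1 µg/mL to compound-printed slides; binding of probe to printed compounds measured as 667 nm fluorescence plus signal to noise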
[2] = small-molecule binders of probe aNOTCH3, primary screen, biochemical, small-molecule microarray, 635/667 nm fluorescence (AID 1120); conditions: higher = more signal;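 note: probe is a biotin-tagged antibody raised against NOTCH3 rather than NOTCH3 protein; score merges spot fluorescence near 667 nm with spot signal to noise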
[3] = small-molecule binders of probe aNOTCH2, primary screen, biochemical, small-molecule microarray, 635/667 nm fluorescence (AID 1121); conditions: higher = more signal;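 note: score merges feature fluorescence read at 667 nm with its signal to noise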
[4] = target: Carbonic anhydrase 2 (Homo sapiens) (UniProt P00918); assay: CAII small-molecule binders, profiling panel, biochemical, small-molecule microarray, Alexa647-labelled CAII (AID 1122); conditions: CAII-A647 binding fluorescence, higher = more signal
[5] = COS7 lysate on small-molecule microarray, probe aHis, 635 nm (AID 1123); conditions: COS7 cell lysate, fluorescence, higher = more signal;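 note: z-score combines 667nm fluorescence intensity with signal-to-noise per printed compound spot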
[6] = compound binding in COS7 lysate, probe aLAP1, primary screen, cell lysate, small-molecule microarray (AID 1124); conditions: probe aLAP1, fluorescence, higher = more signal;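 note: lysate comes from COS7 cells expressing LAP1 and is applied at 0.3 µg/mL; score merges spot fluorescence near 667 nm with signal-to-noise over triplicate slides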
Sam68 (KHDRBS1) = assay: Sam68 small-molecule binders, primary screen, biochemical, small-molecule microarray, 635 nm fluorescence (AID 1125); conditions: small-molecule microarray binding, higher = more signal;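 note: score merges 667 nm channel intensity with signal to noise over triplicate slides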
[7] = system: Chordin-like protein 2 (CHRDL2); assay: CHRDL2 small-molecule binders, primary screen, biochemical, small-molecule microarray, 635 nm fluorescence (AID 1126); conditions: small-molecule microarray binding, fluorescence 635 nm; higher = more signal;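 note: printed compound slides probed with Chrdl2 protein at 4 µg/mL for 1 h at 4 C; score merges 667 nm emission intensity with signal to noise over three replicate slides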
[8] = target: Concanavalin-A (Canavalia ensiformis) (UniProt P02866); assay: ConA small-molecule binders, primary screen, artefact control for SMM control protein annotation, biochemical, small-molecule microarray, Alexa647 label, 635 nm (AID 1127); conditions: ConA-A647 binding fluorescence, higher = more signal;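 note: z combines 667 nm emission intensity with signal-to-noise across three replicate slides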
Concanavalin-A (Canavalia ensiformis), sequence (P02866 whole entry, looked up): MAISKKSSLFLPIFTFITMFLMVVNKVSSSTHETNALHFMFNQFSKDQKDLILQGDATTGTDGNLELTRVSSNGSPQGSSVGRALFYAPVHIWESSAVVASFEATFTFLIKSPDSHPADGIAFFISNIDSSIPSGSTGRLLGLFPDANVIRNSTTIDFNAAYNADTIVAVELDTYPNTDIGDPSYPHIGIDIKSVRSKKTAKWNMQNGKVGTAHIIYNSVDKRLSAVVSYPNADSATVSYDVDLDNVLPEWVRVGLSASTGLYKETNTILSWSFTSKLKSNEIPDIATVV

Albumin (Bos taurus), sequence (P02769 whole entry, looked up): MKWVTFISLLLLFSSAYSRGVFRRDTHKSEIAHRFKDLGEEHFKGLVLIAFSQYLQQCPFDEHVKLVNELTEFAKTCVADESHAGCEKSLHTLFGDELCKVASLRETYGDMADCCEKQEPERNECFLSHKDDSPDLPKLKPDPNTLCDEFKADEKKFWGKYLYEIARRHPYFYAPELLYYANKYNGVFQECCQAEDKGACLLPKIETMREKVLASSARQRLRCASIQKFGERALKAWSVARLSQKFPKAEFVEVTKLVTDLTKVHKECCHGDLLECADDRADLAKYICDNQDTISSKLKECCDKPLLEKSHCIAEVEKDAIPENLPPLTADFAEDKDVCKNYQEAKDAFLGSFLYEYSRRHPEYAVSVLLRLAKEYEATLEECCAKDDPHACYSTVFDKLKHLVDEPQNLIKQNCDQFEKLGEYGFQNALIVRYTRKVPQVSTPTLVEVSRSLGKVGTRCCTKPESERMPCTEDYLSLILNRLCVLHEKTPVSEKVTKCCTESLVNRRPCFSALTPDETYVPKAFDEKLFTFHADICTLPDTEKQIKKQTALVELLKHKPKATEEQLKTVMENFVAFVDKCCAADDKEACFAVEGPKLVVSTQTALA

Structure (SMILES) | composite z-score (Albumin (Bos taurus)) | composite Z-score [1] | composite z-score [2] | composite z-score [3] | composite z-score [4] | composite z-score [5] | composite z-score [6] | composite z-score (Sam68 (KHDRBS1)) | composite z-score [7] | composite z-score [8]
CCOC(=O)[C@@H]1CC=C2CC1C(=O)N1CCC[C@@H]1[C@H]2O[Si](C)(C)C(C)(C)C (stereo not given in full) | -0.657 and -0.964 | 0.047 (inactive) and -0.365 (inactive) | -0.227 and -0.352 | -0.147 and -0.202 | -0.33 and -0.492 | -0.273 and -0.211 | -0.687 and -0.442 | -1.04 and -1.8 | -0.486 and -0.0717 | -2.59 and -3.25
C=CCN(CCCC)C(=O)C1N(CCCCCCO)C(=O)C2C(C(=O)O)C3C=CC21O3 (stereo not given) | -1.52 and -1.4 | 0.0063 (inactive) and 0.131 (inactive) | -0.555 and -0.323 | -0.222 and -0.185 | 0.913 and 0.938 | -0.809 and 0.159 | 0.861 and 0.0304 | -0.243 and -0.577 | -1.56 and -3.19 | -2.11 and -0.791
CO[C@@H]1COC(=O)CC=C[C@H](C)[C@@H](NS(=O)(=O)c2ccc(C)cc2)COC(=O)CC=C[C@@H]1C | 0.451 and -0.303 | -0.288 (inactive) and 0.209 (inactive) | 0.127 and 0.0876 | -0.0995 and -0.175 | 0.0088 and -0.407 | 0.199 and -1.12 | 0.0136 and -0.0513 | 0.762 and 0.68 | 0.685 and 1.25 | -0.0145 and -0.207
C=CCN(Cc1ccccc1)C(=O)C1N(c2ccc(CCO)cc2)C(=O)C2C(C(=O)O)C3C=CC21O3 (stereo not given) | -1.88 and -0.419 | -0.364 (inactive) and -0.371 (inactive) | -0.393 and -0.575 | -0.201 and 0.0434 | 0.942 and 0.937 | -0.361 and -0.701 | -0.418 and -0.931 | -1.15 and -1.08 | -1.61 and -3.84 | -1.82 and -1.97
COCn1c2ccccc2c2nnc(C(C)=O)nc21 | -0.565 and -0.0926 | -0.158 (inactive) and -0.123 (inactive) | -0.0647 and 0.106 | -0.131 and -0.126 | 0.158 and -0.258 | -0.0769 and 0.263 | 0.325 and 0.155 | 0.132 and 0.584 | 0.488 and 0.54 | 0.133 and -0.0846
C[N+](C)(C)CCCCNC(=O)[C@H]1C[C@H]2C(=O)N[C@@H](CCCC[N+](C)(C)C)C(=O)N2[C@H]1c1ccc(O)cc1 | -0.839 and -1.32 | 0.472 (inactive) and 2.29 (inactive) | -0.0947 and 0.0311 | -0.14 and -0.108 | 0.257 and 0.0659 | 0.385 and 0.233 | -0.126 and -0.102 | 1.32 and 0.681 | 1.5 and 1.48 | 1.16 and -0.33
Cc1ccc(S(=O)(=O)N[C@@H]2COC(=O)CC=C[C@@H](C)[C@@H]3C=C[C@H](O)[C@@H](COC(=O)CC=C[C@H]2C)O3)cc1 | -0.311 and -0.304 | -0.842 (inactive) and -0.0662 (inactive) | 0.0426 and -0.161 | -0.14 and -0.124 | -0.0023 and 0.221 | -0.348 and 0.043 | 0.0386 and 0.26 | -0.132 and 0.293 | 0.711 and 0.396 | -0.6 and 0.152
CCOC(=O)CCN1C(=O)[C@H]2[C@H]3[C@H](O)[C@H](O)CC(=NNC(=O)OCC)[C@@H]3CC[C@H]2C1=O | 0.357 | -0.436 (inactive) | 0.229 | -0.0131 | -0.249 | 0.043 | 0.127 | 0.739 | -0.0855 | 0.0804
